Laboratory results as given in PubChem BioAssay (NCI).
Where “and” joins values, the source holds several entries; their conditions need not be identical. Identical values can stand only once. Compounds without any hit were thinned out: in the full panel of roughly 79,000, 15% have a hit. Values without a mark were called inactive. Calls of active or inactive are those of the source. No stated cut-off is given here; in the data, active means growth inhibition above about 70%; inactive means the rest.

assay: NCI Yeast Anticancer Drug Screen. Data for the rad50 strain (AID 155);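 further: 0% = growth of vehicle-only cultures of the same strain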; settings: S. cerevisiae rad50 strain growth inhibition; at 5.0 µM (retest, dose inferred, filed as 0.5); stronger effect = higher value
Method: Growth inhibition of yeast strains with defined genetic alterations is measured as a screen for potential anti-cancer activity. Selected strains with alterations in DNA damage repair or cell cycle control were exposed to compounds and growth inhibition was measured relative to vehicle treated controls. The strain used in this assay is rad50

SMILES | growth inhibition
Nc1nc(N)c(-c2ccc(Cl)c(Cl)c2)c(COc2ccc(CNC(=O)Nc3cccc(S(=O)(=O)F)c3)cc2Cl)n1 | 2%
C/C(=C\c1ccc(Cl)c(Cl)c1)[N+](=O)[O-] | 82% (active)
C#CC(/C=C/Cl)(CC)OC(N)=O (stereo not given) | 3%
CCCC[As](CCCC)SC1CCC2(C)C(=CCC3C4CCC(=O)C4(C)CCC32)C1 (stereo not given) | 16%
[C-]#[O+].[C-]#[O+].[Mo].[N-]=Nc1ccc([N+](=O)[O-])cc1.[c-]1[c-][c-][cH-][c-]1 | -1%
CC/C(=C/c1ccc(OC)cc1)[N+](=O)[O-] | 80% (active)
COc1cccc(C2N(Cc3ccc(N(CCCl)CCCl)cc3C)CCCN2Cc2ccc(N(CCCl)CCCl)cc2C)c1O | 7%
O=c1s[se]c2ccccc12 | 27%
CC12CCC3C(CC=C4CC(SC(=N)N)CCC43C)C1CCC2=O (stereo not given) | 0%
COc1cc(C(=O)[O][Hg][CH2]C2CC(O)CC([CH2][Hg][O]C(=O)c3cc(OC)c(OC)c(OC)c3)O2)cc(OC)c1OC (stereo not given) | 97% (active)

same assay, conditions: S. cerevisiae rad50 strain growth inhibition; at 50.0 µM (retest, dose inferred, filed as 5.0); stronger effect = higher value

SMILES | growth inhibition
Nc1nc(N)c(-c2ccc(Cl)c(Cl)c2)c(COc2ccc(CNC(=O)Nc3cccc(S(=O)(=O)F)c3)cc2Cl)n1 | 11%
C/C(=C\c1ccc(Cl)c(Cl)c1)[N+](=O)[O-] | 98% (active)
C#CC(/C=C/Cl)(CC)OC(N)=O (stereo not given) | 13%
CCCC[As](CCCC)SC1CCC2(C)C(=CCC3C4CCC(=O)C4(C)CCC32)C1 (stereo not given) | 92% (active)
[C-]#[O+].[C-]#[O+].[Mo].[N-]=Nc1ccc([N+](=O)[O-])cc1.[c-]1[c-][c-][cH-][c-]1 | 69%
CC/C(=C/c1ccc(OC)cc1)[N+](=O)[O-] | 99% (active)
COc1cccc(C2N(Cc3ccc(N(CCCl)CCCl)cc3C)CCCN2Cc2ccc(N(CCCl)CCCl)cc2C)c1O | 94% (active)
O=c1s[se]c2ccccc12 | 98% (active)
CC12CCC3C(CC=C4CC(SC(=N)N)CCC43C)C1CCC2=O (stereo not given) | 33%
COc1cc(C(=O)[O][Hg][CH2]C2CC(O)CC([CH2][Hg][O]C(=O)c3cc(OC)c(OC)c(OC)c3)O2)cc(OC)c1OC (stereo not given) | 98% (active)

same assay, conditions: S. cerevisiae rad50 strain growth inhibition; at 50.0 µM; stronger effect = higher value

SMILES | growth inhibition
CN(C)P1(=S)NCC(C(C)(C)C)CO1 (stereo not given) | 10.2%
CCCCSP(SCCCC)N1CCCCC1 | 94.7% (active)
Nc1nc(N)c(-c2ccc(Cl)c(Cl)c2)c(COc2ccc(CNC(=O)Nc3cccc(S(=O)(=O)F)c3)cc2Cl)n1 | 26.8%
C/C(=C\c1ccc(Cl)c(Cl)c1)[N+](=O)[O-] | 0%
OC1C2CCCCN2C[C@@H](O)[C@H]1O (stereo not given in full) | 16.3%
CC12CCC(O)CC1CCC1C2CCC2(C)C(c3ccc(=O)oc3)CC3OC312 (stereo not given) | 35.5%
C#CC(/C=C/Cl)(CC)OC(N)=O (stereo not given) | 1.8%
CC12CCC3C(CCC4(O)C=CCCC34C=O)C1(O)CC(O)C2c1ccc(=O)oc1 (stereo not given) | -28.1%
CN(C)c1cc(C(C)(C)C)nc(C(C)(C)C)c1 | 7.65% and 3%
CCCC[As](CCCC)SC1CCC2(C)C(=CCC3C4CCC(=O)C4(C)CCC32)C1 (stereo not given) | 95.7% (active)
COc1cc2c(cc1OC)C1CC(OC(=O)c3ccccc3)(c3nccc4cc(OC)c(OC)cc34)CCN1CC2 (stereo not given) | 26.9%
CCN1C(=O)C(=C/C=C/c2ccc(OC)cc2)C(=O)N(CC)C1=S | 37.4%
[C-]#[O+].[C-]#[O+].[Mo].[N-]=Nc1ccc([N+](=O)[O-])cc1.[c-]1[c-][c-][cH-][c-]1 | 93.7% (active)
c1ccc2c(c1)cc1ccc3cccc4ccc2c1c34 | -6.9%
CC/C(=C/c1ccc(OC)cc1)[N+](=O)[O-] | 99.2% (active)
COc1cccc(C2N(Cc3ccc(N(CCCl)CCCl)cc3C)CCCN2Cc2ccc(N(CCCl)CCCl)cc2C)c1O | 27.6%
O=c1s[se]c2ccccc12 | 84.2% (active)
CC12CCC3C(CC=C4CC(SC(=N)N)CCC43C)C1CCC2=O (stereo not given) | 67.3%
COc1cc(C(=O)[O][Hg][CH2]C2CC(O)CC([CH2][Hg][O]C(=O)c3cc(OC)c(OC)c(OC)c3)O2)cc(OC)c1OC (stereo not given) | 99.3% (active)
COc1cc2c(cc1O)N=C[C@@H]1CCC(O)N1C2=O (mixture of isomers) | 19.6%
